Results filed as inconclusive are left out. Active and inactive are the calls of the source. Calls follow the shape of the dose curve; as a rule, active = well fitted activation curve with a large enough effect; inconclusive = small, poorly fitted or top-dose-only effect; inactive = flat fitted curve, though single readings scatter.
Assay: qHTS for Inhibitors of Cell Surface uPA Generation: Confirmatory Assay for Cherry-picked Compounds; also: 0% is about no effect
Details: cell surface uPA activity generation, qHTS confirmation; series mostly up to 115 µM; inhibition: at the top concentration
Summary of the method: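 RAW 264.7 cells at 4000/well, incubated overnight, then treated with compounds. After 24 h at 37 C, viability was read by ATPlite luminescence. An increase in signal indicates blocked uPA-dependent LF entry.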

inhibition, inactive:
Cc1cc2[nH]c(=O)c(=O)[nH]c2cc1S(=O)(=O)NC1CCC(C)CC1 (centres undefined) -1.26%, CCCCn1c(N)c(N(CCC(C)C)C(=O)c2sc3nc4n(c(=O)c3c2C)CCC4)c(=O)[nH]c1=O 6.8%, Cc1nn(C)c(C)c1S(=O)(=O)N1CCC(C(=O)NC2CCCCCC2)CC1 -1.06%, CCOC(=O)c1cc(-c2ccccc2C)n(CC2CC(c3ccc(OC)cc3)=NO2)n1 (centres undefined) -3.81%
